DUSP3 inh = VHR1 phosphatase inhibitors, primary screen, biochemical, absorbance, uHTS; inhibition, % at 13.3 µM; recombinant VHR phosphatase, pNPP absorbance; 0.52% of 290,000 active; in the data active = inhibition above about 50%
BoNT-F LC inh = BoNT/F light chain protease inhibitors, primary screen, biochemical, flow cytometry, MLPCN library | Multiplex microsphere protease cleavage assay | inhibition, % at 10 µM | 0.22% of 360,000 active; in the data active = inhibition above about 35%, passing the limit was not always enough; inconclusive = no clear call, values can overlap the other calls; also: plate controls were buffer without enzyme for full effect and enzyme alone for no effect
Anthrax LF prot = Bacillus anthracis LF protease inhibitors, primary screen, biochemical, multiplex microsphere, MLPCN library; Lethal factor (Bacillus anthracis), P15917; multiplex microsphere protease cleavage assay; inhibition, % at 10 µM; 0.12% of 360,000 active; AID 588501, 2011; also: plate controls were buffer without enzyme for full effect and enzyme alone for no effect
Bead autofluor = flagged as autofluorescent in microsphere protease counterscreen | AID 624483 | fluorescence intensity (test concentration not listed) | compound autofluorescence counterscreen, microsphere flow cytometry; hits give high values | 3.1% of 360,000 active; in the data active = fluorescence intensity above about 16000; inconclusive = no clear call, values can overlap the other calls
BoNT-A LC inh2 = BoNT/A light chain protease inhibitors, primary screen, biochemical, flow cytometry, MLPCN library; Botulinum neurotoxin type A light chain protease (Clostridium botulinum A str. ATCC 3502); multiplex microsphere protease substrate cleavage; inhibition, % at 10 µM; 0.17% of 360,000 active; AID 588499, 2011; also: plate controls were buffer without enzyme for full effect and enzyme alone for no effect
MazEF act = activators of E. coli MazEF toxin-antitoxin RNase, primary screen, biochemical, fluorescence, uHTS. Endoribonuclease toxin MazF (Escherichia coli (strain K12)), P0AE70. FAM/BHQ RNA-DNA oligo cleavage fluorescence, 5 h. activation, % at 20 µM. 0.32% of 350,000 active. AID 504720, 2011; in the data active = activation above about 50%
* marks the source's active call; other numbers are inactive results; u = inconclusive; x = not tested or not shown. Hits are enriched below; roughly 4% of the tested compounds scored in any of these assays. Rule as the data show it, unless noted: active = inhibition above about 30%; inconclusive = no clear call, values can overlap the other calls; inactive = below that.

SMILES | DUSP3 inh | BoNT-F LC inh | Anthrax LF prot | Bead autofluor | BoNT-A LC inh2 | MazEF act
Cc1ccc(S(=O)(=O)N(CC(=O)Nc2cccc([N+](=O)[O-])c2)C(=O)N2CCN(C)CC2)cc1 | x | -76 | -13 | 16418* | -45 | 2
CCOC(=O)C1CCN(Cc2cnc(Oc3ccc(N)cc3)s2)CC1 | -13 | 3 | -3 | 21292* | 3 | 1
CCOC(=O)C1CCN(C(c2cc3ccc(C)cc3[nH]c2=O)c2nnnn2C2CCCCC2)CC1 (stereo not drawn) | -3 | 1 | 1 | 28733* | -3 | -4
Cc1ccc(Sc2ncccc2C(=O)NC2CCCCCC2)cc1C | 8 | -2 | -2 | 2549 | 0 | -5
Oc1ccc2ccccc2c1C=NNc1ccccn1 | x | -17 | -6 | 2776 | 0 | -11
COc1ccc(OC)c(-n2c(O)c(C=NCc3ccc4c(c3)OCO4)c(=O)[nH]c2=O)c1 | 2 | -3 | -1 | 16727* | -1 | 7
COc1ccc(C(=O)Nc2cc(OC)c(Cl)cc2Cl)cc1 | -1 | -3 | -2 | 4565 | 0 | -16
COC(=O)C1(C(=O)OC)NOC2C(=O)N(c3ccccc3)C(=O)C21 (stereo not drawn) | 5 | 0 | 1 | 22517* | u | -5
CC(C)(C)/C(O)=C(/C#N)c1nc2ccccc2[nH]1 | 30 | -6 | -1 | 23471* | u | 10
S=C(Nc1ccccc1Cl)N1CCN(Cc2ccccc2)CC1 | 4 | -4 | 0 | 2557 | -1 | 4
CN(C)c1ccc(/C=C/c2cc[n+]([O-])cc2)cc1 | 25 | x | x | x | x | x
Cc1ccccc1-c1nc(CN2CCC(C(=O)NC3CCCCC3)CC2)c(C)o1 | 7 | 5 | -1 | 5193 | 0 | 9
COc1ccc(N2CCN(Cc3nc4ccsc4c(=O)[nH]3)CC2)cc1 | 0 | -2 | -1 | 20654* | 0 | -8
CN=C1S/C(=C\c2cc(C)n(-c3ccccc3F)c2C)C(=O)N1C | 7 | 7 | -2 | 20537* | 4 | 0
Cc1ccc(SCCSc2nc(N)cc(=O)[nH]2)cc1 | 18 | u | -1 | 4010 | -7 | 1
C[n+]1cn(Cc2ccc(C#N)cc2)c2ccccc21 | 53* | 10 | 13 | 3791 | 0 | 4
CN(C(=O)CN1CCC(NC(=O)c2ccccc2Br)CC1)C1CCCCC1 | 31 | 0 | -14 | 4119 | -1 | 5
Cc1noc(C)c1C(=O)Nc1nc(-c2cc(F)ccc2F)cs1 | x | 3 | -4 | 6880 | -3 | -1
CN(C)c1nc(N2CCN(c3ccccc3)CC2)c(C#N)c(=O)o1 | -7 | -4 | -4 | 5550 | 0 | 4
O=C(CCS(=O)(=O)c1ccccc1)Nc1ccccn1 | 60* | 4 | 2 | 5717 | 2 | -1
c1ccc2c3c(cc(N4CCOCC4)c2c1)OC1(N2CCOCC2)CCCCC1O3 (stereo not drawn) | -21 | 36* | 2 | 4432 | 4 | -7
O=C(Nc1cccc(O)c1)c1ccc(Br)c(S(=O)(=O)N2CCCCC2)c1 | 9 | -6 | -3 | 24544* | -4 | 9
CCc1noc(C)c1C(=O)N1CCCC1 | 6 | 0 | -1 | 16196* | u | -2
CCc1ccc(C(=O)COc2ccc(NC(C)=O)cc2)cc1 | 20 | -2 | -1 | 24015* | 0 | 8
Cc1c(Cl)cccc1NC(=O)CCN1CCCCCC1 | 7 | -10 | 19 | 8142 | -2 | -2
SMILES | DUSP3 inh | BoNT-F LC inh | Anthrax LF prot | Bead autofluor | BoNT-A LC inh2 | MazEF act
O=C(COc1ccccc1F)NC1CCN(Cc2ccccc2)CC1 | 35 | -4 | -3 | 20185* | -2 | -1
COc1ccc(OC)c(NC(=O)c2ccc(S(=O)(=O)N3CCN(C)CC3)cc2)c1 | 14 | -2 | -1 | 22427* | 0 | -2
C=C(C)C1CC=C(C)/C(=N/NC(=O)COc2ccc(Cl)cc2)C1 (stereo not drawn) | -2 | -1 | 0 | 2503 | 0 | 7
COc1ccc(C(N)=O)cc1N | 6 | 5 | -3 | 20559* | 4 | 4
C=CCNc1cc(C(F)(F)F)nc(-c2ccccn2)n1 | -2 | 1 | -1 | 19805* | 1 | -2
COc1ccc(CN(C(=O)Cn2nnc(-c3ccc(C)o3)n2)C(C(=O)NCC2CCCO2)c2ccco2)cc1 (stereo not drawn) | 0 | 1 | 1 | 2477 | 0 | 6
COc1ccc(Cl)cc1-c1nc(SCC(=O)NCCN2C(=O)CSC2=O)n[nH]1 | 12 | 1 | 0 | 2073 | 0 | 4
COc1ccc(CC(C)N2CCN(Cc3ccccc3)CC2)c(OC)c1 (stereo not drawn) | 31 | 10 | -1 | 18004* | 8 | 3
O=C1COc2ccc(OCc3ccc(F)cc3)cc21 | 18 | 0 | -1 | 23249* | -2 | -19
Cc1nc(Nc2ccccc2)[nH]c(=O)c1CCC(C)C | 6 | 11 | -9 | 9772 | -1 | -3
Cc1cc(C)c(NC(=O)CN2C(=O)NC3(CCCCC3)C2=O)c(C)c1 | -10 | 0 | 0 | 20379* | 1 | 8
O=C1Nc2cc(C(=O)N3CCc4ccccc4C3)ccc2S/C1=C\c1ccccc1 | 1 | 2 | -1 | 2308 | 0 | -18
O=C(NC(Cc1ccccc1)C(=O)O)c1ccccc1 (stereo not drawn) | -4 | 10 | -5 | 4594 | 0 | 9
COC(=O)c1c[nH]n2c(=O)cc(C)nc12 | -4 | -4 | -3 | 23157* | -1 | 0
COc1ccc(CCNC(=O)c2cc(-c3ccccc3OC)on2)cc1OC | 11 | -5 | 0 | 24479* | u | 3
CCOC(=O)c1c(NC(=S)NCCc2ccccc2)sc2c1CC(C(C)C)OC2 (stereo not drawn) | -2 | -7 | -1 | 2545 | -1 | -3
c1ccc(Cc2c[nH]c3ccccc23)cc1 | -4 | u | 6 | 2846 | 2 | 1
CCc1nc(N2CCCCC2)c2oc3ccccc3c2n1 | 14 | -4 | -2 | 23515* | -4 | -6
NC(=O)C1CCCN(C(=O)NC2CCCCC2)C1 (stereo not drawn) | 10 | -8 | 0 | 2483 | 0 | 6
CCn1c(SCC(=O)Nc2nnc(C)s2)nc2c(c1=O)SC(C)C2 (stereo not drawn) | 9 | 8 | 2 | 4368 | 0 | 2

Bioassay records: PubChem, several laboratories
